# PubChem BioAssay AID2435 (The Scripps Research Institute Molecular Screening Center, 2010)
# In all, about 320,000 compounds went through this assay and about 1,000 (0.31%) were called active. The sample as a whole holds a higher share of actives than the screen did. Values without a mark were called inactive.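 How the source made its calls: active means activation above the mean of all tested compounds plus 3 SD, cutoff set per screening run (cut at about 20% in these data); inactive means the rest.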
# Target: Oxytocin receptor (Homo sapiens) (UniProt P30559)
# Sequence (P30559 whole entry, looked up): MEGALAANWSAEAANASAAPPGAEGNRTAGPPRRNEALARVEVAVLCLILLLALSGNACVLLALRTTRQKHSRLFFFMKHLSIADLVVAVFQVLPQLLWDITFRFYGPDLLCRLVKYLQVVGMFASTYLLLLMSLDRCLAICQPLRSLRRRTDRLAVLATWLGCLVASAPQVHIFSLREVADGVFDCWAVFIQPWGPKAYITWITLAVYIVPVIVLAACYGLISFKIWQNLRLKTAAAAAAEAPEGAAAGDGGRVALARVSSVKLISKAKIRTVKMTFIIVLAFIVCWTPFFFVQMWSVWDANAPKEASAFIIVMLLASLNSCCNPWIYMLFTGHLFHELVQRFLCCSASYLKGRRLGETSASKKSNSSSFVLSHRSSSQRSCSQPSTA
# Experiment: oxytocin receptor activation by calcium flux – fluorescence, CHO-OTR cells, Fluo-8 calcium, primary screen (AID 2435);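 further: peak over basal fluorescence ratio from a 100 s FLIPR kinetic read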
# Conditions: Fluo-8 calcium fluorescence, at 3 µM, stronger effect = higher value, normalized: DMSO 0%, oxytocin 100%
row,SMILES,activation
1,CCOC(=O)CN(C)S(=O)(=O)c1ccc(-c2cc(C(=O)OC)sc2C(F)(F)F)cc1,1.32%
2,O=C(NC(Nc1nc2ccc([N+](=O)[O-])cc2s1)(C(F)(F)F)C(F)(F)F)c1ccccc1,20% (active)
3,O=C(O)CCn1c(O)c(C=C2N=c3ccccc3=N2)sc1=S,0.13%
4,CCc1noc(C)c1C(=O)NNC(=O)c1ccc(F)cc1,0.43%
5,Cc1ccccc1CSc1nnc(-c2ccccc2)c(=O)[nH]1,0.69%
6,Fc1ccc(NC(=S)N2CCc3[nH]c4ccccc4c3C2)cc1,4.05%
7,COc1ccc(CCC(=O)c2ccc(OC)cc2)cc1,-2.31%
8,CC1=CC=CC2=N/C(=N\S(=O)(=O)c3ccc(F)cc3F)c3ccccc3CN12,-2.27%
9,CCOc1cc(/C=C/c2nc3ccccc3c(=O)[nH]2)cc(Br)c1OC,0.74%
10,Nc1c(C(=O)c2cccs2)sc2nsc(SCCN3CCCCC3)c12,50.2% (active)
11,O=C(NCc1cccnc1)C12CC3CC(CC(C3)C1)C2,-0.43%
12,C#CCOCCOCCOCCNc1nc(N2CCN(C(=O)C([C@@H](C)CC)n3cc(C(N)COC(=O)C(F)(F)F)nn3)CC2)nc(N2CCN(C(=O)[C@H](Cc3ccc(O)cc3)n3cc(C(N)[C@H](C)CC)nn3)CC2)n1 (stereo partly specified),0.32%
13,CNC(=O)c1csc(Cc2c(Cl)sc3ccc(Cl)cc23)n1,-2.05%
14,Cc1c(Br)c([N+](=O)[O-])nn1CC(=O)Nc1sc2c(c1C(=O)OC(C)C)CCC(C)C2 (stereo unspecified),0.81%
15,COc1ccc(C(=O)NC(=S)NNC(=O)CCc2ccccc2)cc1,46% (active)
16,COc1ccc(NS(=O)(=O)c2ccc(NC(=S)NC(=O)CC(C)C)cc2)cc1,22.5% (active)
17,Cc1cc(C(=O)NC2CCN(Cc3ccccc3)CC2)n[nH]1,0.51%
18,COc1ccc(C(=O)NNC(=S)NC(=O)c2ccccc2[N+](=O)[O-])cc1,-2.16%
19,CCOC(=O)/C=c1\s/c(=C\c2ccc(C#N)cc2)c(=O)n1CC(=O)Nc1cccc(C)c1C,0.18%
20,N#CC1(NC(=O)COC(=O)CCN=C2NS(=O)(=O)c3ccccc32)CCCCC1,0.35%
21,CCc1nn(CCCC(=O)NC(C)c2ccccc2)c(=O)c2cc3occc3n12 (stereo unspecified),-0.99%
22,CN(C)c1ccc(/C=C2\NC(=S)N(Cc3ccccc3)C2=O)cc1,51.8% (active)
23,COc1ccc(Cn2c(O)c(/C=C3/C=CC=N3)c(=O)[nH]c2=O)cc1,-0.07%
24,COc1ccc(S(=O)(=O)NCCc2c[nH]c3ccccc23)cc1OC,4.77%
25,Cc1ccc(-c2nn(-c3ccccc3)cc2/C=N/NC(=O)c2ccc3c(c2)OCO3)cc1,-1.39%
26,COc1cc(/C=C2/SC(=S)N(Cc3ccccc3)C2=O)cc(OC)c1O,23.8% (active)
